Experimental findings from PubChem BioAssay (NCI) are described below.

About 83,000 compounds went through this panel and 20% of them were active in at least one assay; those are over-represented in the sample as a whole.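 Growth was measured after 48 h exposure to one concentration of compound in 96-well plates. Values under 10 count as active.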 Values without a mark were called inactive. The source made the active and inactive calls.

Among the test systems are SK-MEL-2 melanoma; EKVX NSCLC; SN12C renal; UO-31 renal; TK-10 renal; ACHN renal; CAKI-1 renal; A498 renal; CCRF-CEM leukemia; MOLT-4 leukemia.
What all share (test): NCI-60 one-dose screen, 48 h (100 = growth as untreated, 0 = no growth, -100 = all killed)
What all share (conditions): 10 µM unless noted

`O=c1oc2ccc([N+](=O)[O-])cc2cc1Br`: the growth in the assay on SK-MEL-2 melanoma was 106%; with EKVX NSCLC, 102%; with SN12C renal it was 105%; with UO-31 renal it was 88.5%; in the assay on TK-10 renal it was 105%; in the assay on ACHN renal, 117%. Moreover, the growth is 94.5% with CAKI-1 renal, 99.7% in the assay with A498 renal, 109% with CCRF-CEM leukemia and 98.5% in the assay with MOLT-4 leukemia.
`O=C1/C(=C/c2ccc(Cl)c(Cl)c2)CN(C(=O)C(Cl)Cl)C/C1=C\c1ccc(Cl)c(Cl)c1`: the growth in the assay with SK-MEL-2 melanoma was -3.03% (active); in the assay on EKVX NSCLC, -61.7% (active); with SN12C renal, -76% (active); in the assay with UO-31 renal, -99.3% (active); with TK-10 renal, -50.8% (active); with ACHN renal, -100% (active). Also, the growth in the assay on CAKI-1 renal is -74% (active); with A498 renal it was -91.2% (active); with CCRF-CEM leukemia, 4.82% (active); in the assay with MOLT-4 leukemia it was -0.286% (active).
As to `CN(C)CC(=O)Nc1ccc2ncnc(Nc3ccc(Oc4cccc(C(F)(F)F)c4)c(Cl)c3)c2c1`, the growth with SK-MEL-2 melanoma was 92.1%; in the assay on EKVX NSCLC, 28.9%; in the assay with SN12C renal it was 60%; with UO-31 renal it was -3.49% (active); in the assay on TK-10 renal it was 46.9%; with ACHN renal, 23.1%. Further, the growth in the assay with CAKI-1 renal was 35.7%; in the assay with A498 renal, 12.1%; in the assay on CCRF-CEM leukemia, 48.3%; with MOLT-4 leukemia, 50.8%.
On to `CCCCCC(=O)OCC(=O)O[C@@H]1C[C@]2(C(C)C)O[C@@]1(C)[C@@H]1CC[C@@H](C)[C@H]1[C@@H]2OC(=O)/C=C/c1ccccc1`, for which the growth in the assay with SK-MEL-2 melanoma was 94%; in the assay with EKVX NSCLC, 73.8%; with SN12C renal, 19.7%; in the assay on UO-31 renal, -80.3% (active); in the assay on TK-10 renal, 134%; with ACHN renal, -24.2% (active). The growth in the assay with CAKI-1 renal was -4.76% (active); in the assay with A498 renal, -88.6% (active); in the assay on CCRF-CEM leukemia, 59.7%; in the assay with MOLT-4 leukemia it was 72.1%.
On to `Cn1cc(-c2nonc2-c2c[nH]c3ccc(Br)cc23)c2cc(Br)ccc21`, for which the growth in the assay with SK-MEL-2 melanoma is 73.9%; with EKVX NSCLC it was 33.5%; with SN12C renal, 66.9%; in the assay on UO-31 renal, 24.4%; with TK-10 renal it was 39.6%; in the assay on ACHN renal, 14.3%. For the same compound, the growth in the assay on CAKI-1 renal is 24%; in the assay on A498 renal, 28%; in the assay on CCRF-CEM leukemia it was 34.4%; in the assay with MOLT-4 leukemia, 25.1%.
In the case of `COc1ccc(Cc2cc(-c3ccccc3)nn(Cc3ccccc3)c2=O)cc1OC`, the growth is 36.1% in the assay with SK-MEL-2 melanoma; 14.4% in the assay with EKVX NSCLC; 20.2% in the assay on SN12C renal; 14.7% in the assay with UO-31 renal; 49.8% in the assay on TK-10 renal; 27.1% in the assay with ACHN renal. Moreover, the growth is 46.3% with CAKI-1 renal, -16.9% (active) in the assay on A498 renal, 43% in the assay with CCRF-CEM leukemia and 9.1% (active) in the assay on MOLT-4 leukemia.
`Cc1ccc(-n2c(=S)[nH]c3sc4c(c3c2=O)CCC(=O)C4)cc1`: the growth is 39.6% in the assay on SK-MEL-2 melanoma; 93.7% in the assay with EKVX NSCLC; 40.3% in the assay on SN12C renal; 43.8% with UO-31 renal; 83.5% in the assay with TK-10 renal; 39.4% in the assay with ACHN renal. Also, the growth with CAKI-1 renal was 28.6%; with A498 renal, 109%; with CCRF-CEM leukemia, 20.8%; in the assay with MOLT-4 leukemia, 48.9%.
As to `COC(=O)CCC(=O)C(=O)OC`, the growth with SK-MEL-2 melanoma is -34.9% [10 mM] (active); in the assay on EKVX NSCLC, 23.7% [10 mM]; in the assay on SN12C renal, 0.923% [10 mM] (active); with UO-31 renal, -9.29% [10 mM] (active); with TK-10 renal, -8.5% [10 mM] (active); with ACHN renal, 6.94% [10 mM] (active). Also, the growth with CAKI-1 renal was 10.2% [10 mM]; in the assay on A498 renal, -72.8% [10 mM] (active); with CCRF-CEM leukemia, -7.36% [10 mM] (active); in the assay on MOLT-4 leukemia, -11.4% [10 mM] (active).
In the case of `C=C(C)[C@@H]1CC[C@]2(C(=O)O)CC[C@]3(C)[C@H](CC[C@@H]4[C@@]5(C)C[C@@H](Cc6cn(CCO[C@@H]7O[C@H](COC(C)=O)[C@H](OC(C)=O)[C@H](OC(C)=O)[C@H]7OC(C)=O)nn6)[C@H](O)C(C)(C)[C@@H]5CC[C@]43C)[C@@H]12`, the growth is 67.2% in the assay with SK-MEL-2 melanoma; 72% in the assay with EKVX NSCLC; 70.3% with SN12C renal; 81.6% in the assay on UO-31 renal; 79.3% in the assay on TK-10 renal; 86% in the assay with ACHN renal. The growth in the assay with CAKI-1 renal is 73.2%; with A498 renal it was 70.3%; in the assay with CCRF-CEM leukemia, 69.2%; in the assay with MOLT-4 leukemia it was 50.6%.
As for `CCOC(=O)c1nc(Nc2ccc(NC(=O)Nc3ccc(F)cc3)cc2)c2ccccc2n1`, the growth in the assay on SK-MEL-2 melanoma was 103%; in the assay with EKVX NSCLC, 97.4%; in the assay with SN12C renal, 99.4%; in the assay with UO-31 renal, 81%; in the assay with TK-10 renal it was 120%; with ACHN renal it was 102%. Besides, the growth is 91.1% in the assay on CAKI-1 renal, 62% in the assay with A498 renal, 109% in the assay on CCRF-CEM leukemia and 98.5% in the assay on MOLT-4 leukemia.
Regarding `O=C(Nn1c2c(sc1=NCc1ccccc1)C(=O)c1ccccc1C2=O)c1cc2ccc1CCc1ccc(cc1)CC2`, the growth with SK-MEL-2 melanoma was 77.3%; in the assay with EKVX NSCLC, 88.4%; with SN12C renal, 61.8%; with UO-31 renal, 38.2%; with TK-10 renal it was 124%; in the assay with ACHN renal, 42%. In addition, the growth with CAKI-1 renal was 43.4%; in the assay on A498 renal, 86.7%; with CCRF-CEM leukemia it was 40.8%; in the assay with MOLT-4 leukemia, 21%.
For the compound `c1ccc(CNc2c3ccccc3nc3ccccc23)cc1`, the growth with SK-MEL-2 melanoma was 60.8%; in the assay on EKVX NSCLC it was 48.1%; in the assay on SN12C renal, 37.5%; with UO-31 renal, 23.8%; with TK-10 renal, 48.7%; in the assay on ACHN renal, 18.1%. Besides, the growth was 33.1% in the assay with CAKI-1 renal, 16.6% with A498 renal, 39% with CCRF-CEM leukemia and 15.5% in the assay on MOLT-4 leukemia.
Consider `N#C/C(=C\c1ccc(-c2ccc(Cl)cc2)o1)C(=O)Nc1ncc(Cc2ccc(Cl)cc2)s1`, for which the growth is 95.4% with SK-MEL-2 melanoma; 33.7% in the assay on EKVX NSCLC; -0.639% (active) with SN12C renal; 42.1% in the assay with UO-31 renal; 19.8% with TK-10 renal; 5.97% (active) in the assay on ACHN renal. Further, the growth with CAKI-1 renal was 39.1%; with A498 renal, 69.9%; in the assay with CCRF-CEM leukemia it was 41.4%; in the assay on MOLT-4 leukemia it was 78.3%.
